Data published in PubChem BioAssay (NCI).
Compounds without any hit were thinned out: in the full panel of roughly 79,000, 15% have a hit. Values without a mark were called inactive. Active and inactive are the calls of the source. Rule as the data show it: active = growth inhibition above about 70%; inactive = the rest.

Assays:
[1] = NCI Yeast Anticancer Drug Screen. Data for the rad50 strain (AID 155);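 also: 0% = growth of vehicle-only cultures of the same strain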; conditions: S. cerevisiae rad50 strain growth inhibition, active compounds read high
In short: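 A DNA repair-deficient yeast mutant serves as the test organism; compound-induced growth inhibition is calculated against vehicle-treated cells.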

[2] = NCI Yeast Anticancer Drug Screen. Data for the mec2-1 strain (AID 157); conditions: S. cerevisiae mec2-1 strain, active compounds read high
In short: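 Strain: mec2-1 (DNA repair/cell cycle alteration). Compound exposure, then growth measured; inhibition expressed relative to vehicle.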

[3] = NCI Yeast Anticancer Drug Screen. Data for the sgs1 mgt1 strain (AID 161);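 also: 0% = growth of cultures given vehicle only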; conditions: S. cerevisiae sgs1 mgt1 strain, active compounds read high
In short: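 Read-out: growth inhibition vs vehicle controls. Cells: mutant yeast strain deficient in DNA damage repair.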

[4] = NCI Yeast Anticancer Drug Screen. Data for the cln2 rad14 strain (AID 165);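 also: 0% = growth equal to vehicle treated cultures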; conditions: S. cerevisiae cln2 rad14 strain, active compounds read high
In short: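 Compounds are applied to the cln2 rad14 yeast strain, and growth is then compared with that of vehicle-treated cultures to give inhibition.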

[5] = NCI Yeast Anticancer Drug Screen. Data for the bub3 strain (AID 167); conditions: S. cerevisiae bub3 mutant strain, active compounds read high
In short: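 Inhibition values come from growth of compound-treated mutant yeast normalised to vehicle-treated controls.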

[6] = NCI Yeast Anticancer Drug Screen. Data for the mlh1 rad18 strain (AID 175); conditions: S. cerevisiae mlh1 rad18 strain growth inhibition, active compounds read high
In short: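 Read-out is yeast growth inhibition, calculated against vehicle-only controls. The compound was applied to a strain engineered with DNA damage repair alterations.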

[7] = at 5.0 µM (retest, dose inferred, filed as 0.5)
[8] = at 50.0 µM (retest, dose inferred, filed as 5.0)

SMILES	growth inhibition [1, 7]	growth inhibition [1, 8]	growth inhibition ([1]; at 50.0 µM)	growth inhibition [2, 7]	growth inhibition [2, 8]	growth inhibition ([2]; at 50.0 µM)	growth inhibition [3, 7]	growth inhibition [3, 8]	growth inhibition ([3]; at 50.0 µM)	growth inhibition [4, 7]	growth inhibition [4, 8]	growth inhibition ([4]; at 50.0 µM)	growth inhibition [5, 7]	growth inhibition [5, 8]	growth inhibition ([5]; at 50.0 µM)	growth inhibition [6, 7]	growth inhibition [6, 8]	growth inhibition ([6]; at 50.0 µM)
O=C1/C(=C/c2ccccc2)CN(C(=O)CCN2CCCC2)C/C1=C\c1ccccc1	5%	83% (active)	91.8% (active)	10%	86% (active)	90.5% (active)	99% (active)	96% (active)	91.3% (active)	99% (active)	96% (active)	89.7% (active)	99% (active)	96% (active)	92.2% (active)	2%	89% (active)	90.5% (active)
Cc1nn(-c2ccc(Cl)cc2)c2nc(N)nc(N)c12	3%	0%	30.2%	-3%	11%	30.6%	2%	-2%	34.4%	-5%	-6%	62.6%	-1%	0%	21.2%	0%	9%	45.4%
CCCCCC/C=C\C=O	-1%	4%	67.7%	-6%	13%	37.1%	3%	17%	64%	-6%	12%	52%	-2%	6%	79.5% (active)	0%	5%	51.4%
Cc1cc(/C=N/Nc2ccc3cccc(O)c3n2)c(O)c2ncccc12	40%	98% (active)	99.1% (active)	41%	98% (active)	99% (active)	51%	99% (active)	99.1% (active)	21%	99% (active)	98.7% (active)	17%	99% (active)	99.2% (active)	58%	98% (active)	97% (active)
CCCCCCC(OCCC)OCCC	-4%	-3%	35.8%	-28%	-1%	-15.6%	-3%	-1%	5%	-2%	1%	74% (active)	-10%	-6%	-0.5%	-2%	-1%	38.4%
Clc1ccc(CN2COc3c(cc(Cl)c4cccnc34)C2)cc1	4%	71% (active)	7.5%	1%	56%	63.3%	1%	99% (active)	16.5%	1%	99% (active)	98.8% (active)	-6%	55%	99.2% (active)	-7%	99% (active)	24.1%
OC1c2ccccc2C2(O)C1C(c1ccccc1)C(c1ccccc1)C2(O)c1ccccc1 (configuration not stated)	32%	95% (active)	96.7% (active)	-1%	97% (active)	97% (active)	25%	96% (active)	98% (active)	-4%	94% (active)	95.1% (active)	-1%	95% (active)	94.8% (active)	30%	94% (active)	95.7% (active)
O=C(Nc1nc2ccc([N+](=O)[O-])cc2s1)C(=O)C(C1OC(=O)c2ccccc21)[N+](=O)[O-] (configuration not stated)	8%	8%	88.7% (active)	-7%	-7%	87% (active)	9%	9%	88.9% (active)	13%	13%	67.6%	4%	4%	84% (active)	0%	0%	76% (active)
COP(=O)(OC)/C(=C/c1cn(C(c2ccccc2)(c2ccccc2)c2ccccc2)cn1)NC=O	5%	16%	2.1%	2%	-5%	60.7%	-4%	41%	79.9% (active)	1%	14%	0.6%	0%	9%	-1.7%	-12%	40%	39.2%
N=Cc1cc([N+](=O)[O-])ccc1O	-5%	94% (active)	96.8% (active)	-1%	98% (active)	93% (active)	-2%	93% (active)	98.5% (active)	16%	95% (active)	94.5% (active)	-20%	96% (active)	71.3% (active)	12%	98% (active)	98.2% (active)
CC(C)(C)CC(C)(C)N[P+](NC(C)(C)CC(C)(C)C)(NC(C)(C)CC(C)(C)C)NC(C)(C)CC(C)(C)C	89% (active)	98% (active)	83.2% (active)	97% (active)	99% (active)	88.3% (active)	81% (active)	99% (active)	91.5% (active)	84% (active)	99% (active)	90.7% (active)	96% (active)	99% (active)	90.5% (active)	94% (active)	98% (active)	90.7% (active)
CCC(=O)c1cc2ccccc2c2ccccc12	4%	44%	66.3%	0%	20%	39%	0%	40%	37.3%	-3%	0%	9.9%	5%	74% (active)	75.8% (active)	-2%	61%	41.5%
COc1ccc(C2c3cc4c(cc3OC(N3CCOCC3)C2C)OCO4)c(OC)c1 (configuration not stated)	-3%	88% (active)	95.9% (active)	-10%	95% (active)	94.9% (active)	2%	79% (active)	80.8% (active)	18%	99% (active)	73.2% (active)	7%	98% (active)	98% (active)	-26%	96% (active)	97.4% (active)
Cc1ccc(C(=O)/C(Cl)=N/O)cc1	32%	99% (active)	98.8% (active)	10%	100% (active)	99.1% (active)	13%	100% (active)	97.8% (active)	0%	99% (active)	78.7% (active)	3%	99% (active)	98.8% (active)	27%	99% (active)	98.5% (active)
O=C1c2cc([N+](=O)[O-])ccc2-c2cc([N+](=O)[O-])ccc21	44%	32%	91.2% (active)	39%	39%	92.8% (active)	73% (active)	97% (active)	93.3% (active)	46%	99% (active)	68%	80% (active)	97% (active)	91.2% (active)	21%	34%	74.5% (active)
S=c1[nH]c2ccc(Br)cc2c(=S)n1-c1ccccc1	-1%	19%	90.5% (active)	1%	5%	91.2% (active)	0%	24%	89.5% (active)	-1%	4%	88% (active)	-9%	14%	89.4% (active)	-29%	5%	87.7% (active)
C=CS(=O)(=O)c1ccc(C)cc1	0%	49%	84% (active)	6%	70% (active)	78.7% (active)	7%	55%	81.4% (active)	5%	31%	37.2%	4%	61%	75.8% (active)	6%	87% (active)	88.5% (active)
Cc1noc(NS(=O)(=O)c2ccc(NC(=S)/N=C/c3c(O)[nH]c(=O)[nH]c3=O)cc2)c1C	-1%	-5%	16.1%	-18%	-11%	9.75%	-8%	-5%	16.5%	-24%	-19%	44.8%	4%	10%	6.05%	7%	-2%	15.8%
BrCc1ccc2ccc3ccc(CBr)nc3c2n1	2%	83% (active)	69.7%	11%	91% (active)	43.5%	11%	95% (active)	63.9%	-12%	89% (active)	24.8%	-4%	94% (active)	45%	8%	95% (active)	64.8%
